The supplement of paper PMC3334620
Over roughly 33,000 sequences, “E-score (-0.5 to 0.5)” has its median near -0.043; the highest 2% begin near 0.37. Only a selection was taken, and the highest values are over-represented in it overall.

Target: T1, Upc2 (UniProt Q12151)
T1 sequence: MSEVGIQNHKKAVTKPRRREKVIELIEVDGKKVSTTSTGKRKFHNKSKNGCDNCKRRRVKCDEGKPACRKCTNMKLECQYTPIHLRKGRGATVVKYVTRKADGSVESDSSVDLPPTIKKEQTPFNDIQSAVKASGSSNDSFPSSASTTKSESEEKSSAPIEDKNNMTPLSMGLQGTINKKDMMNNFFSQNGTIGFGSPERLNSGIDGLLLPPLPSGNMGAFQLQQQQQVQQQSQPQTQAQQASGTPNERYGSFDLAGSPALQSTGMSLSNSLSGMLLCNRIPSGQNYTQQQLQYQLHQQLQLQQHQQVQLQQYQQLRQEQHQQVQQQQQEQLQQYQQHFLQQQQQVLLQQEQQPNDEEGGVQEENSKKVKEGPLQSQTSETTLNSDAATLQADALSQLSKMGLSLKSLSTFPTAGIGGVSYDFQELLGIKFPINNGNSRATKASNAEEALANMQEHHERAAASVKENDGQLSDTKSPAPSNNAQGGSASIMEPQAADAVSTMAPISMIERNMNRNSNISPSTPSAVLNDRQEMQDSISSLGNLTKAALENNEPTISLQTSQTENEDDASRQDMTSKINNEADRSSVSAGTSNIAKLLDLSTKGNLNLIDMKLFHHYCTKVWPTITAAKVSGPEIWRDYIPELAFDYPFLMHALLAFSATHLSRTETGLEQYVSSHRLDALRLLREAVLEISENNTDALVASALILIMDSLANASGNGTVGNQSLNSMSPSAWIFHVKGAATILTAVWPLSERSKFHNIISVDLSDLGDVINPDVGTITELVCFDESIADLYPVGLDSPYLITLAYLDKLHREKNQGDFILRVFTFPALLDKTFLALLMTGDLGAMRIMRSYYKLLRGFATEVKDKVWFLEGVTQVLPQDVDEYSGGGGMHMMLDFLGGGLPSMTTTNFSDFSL
Test: PBM E-score (8-mer binding enrichment) (E-score (-0.5 to 0.5)); higher = stronger / more preferred TF binding
Conditions: protein concentration: 200 nM; construct: GST-full length
How it was run: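 For each ungapped eight-base word taken together with its reverse complement, the Universal PBM Analysis Suite assigned an E-score. Binding data came from GST-tagged yeast transcription factors, applied at about 100-200 nM, on universal all-10-mer Agilent arrays made double-stranded by primer extension. Fluorescent anti-GST marked bound protein, and scans were normalised with masliner.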

Sequence	PBM E-score
ACGACGCG	0.389
ATCCCGTG	0.0975
CTTCTTAA	0.0092
GCGAGGCA	0.195
CCTTACGC	0.193
AACGTATG	0.239
GGTTACCA	0.156
CGGTCACA	0.0569
AGTCGTAC	0.452
ATGTTAGG	-0.00946
CAACGGCA	-0.0468
ATCATCTA	-0.0847
CACGATGC	0.0841
ACAGATTA	-0.111
ACCGTACT	0.214
AGTGAGAC	-0.0557
GCGAATTA	0.179
AAAATAGG	-0.0506
CCCTCGTA	0.465
CTACAAGA	-0.194
ACGATACA	0.279
CAATACGC	0.0949
CCTCGTCA	0.108
CTAAGCGC	0.14
ACGGTACC	0.0672

Sequence	PBM E-score
CGGGCATC	0.0742
AAACGGTG	0.386
AGCTCCAT	-0.216
TTCGACAA	0.0423
CCATCAAG	-0.12
AATATACT	-0.0413
CCGAGGCA	-0.0905
AACGACTC	0.401
CGTATGAG	0.415
GACGACTC	-0.052
CGAGATGA	0.233
CCAATGGC	-0.226
CATATACA	0.05
CTCTCAAG	-0.308
ACGCGAGG	0.219
ACAATCCT	-0.183
GGATACCA	-0.0879
AGTATGCA	-0.3
ATTATACA	0.0589
ATTGCTGG	-0.0945
AGAAGAAG	-0.0336
CGTAAATA	0.34
CCTACTCC	-0.318
AGCCCTTC	-0.211
ATATACAC	0.193

Sequence	PBM E-score
ACCGCCAG	-0.0637
CGGAAGTA	0.0369
CGGTATAG	0.225
CTTCTCGA	-0.187
GTCGGTTA	0.337
AGGTATAA	0.198
AACTGGTG	-0.163
CTCACGAC	-0.146
GTCGAGTA	0.0357
CAGCCTCA	-0.0411
ACTCCAAG	-0.152
CGCTCGGA	0.163
CAGTCGTA	0.416
ACTCGCCC	-0.205
AGTCTTTA	-0.0445
AGTACAAC	-0.0045
GTTTACGA	0.471
TGAACGAA	0.458
CGTATACC	0.472
GAGTCGCA	0.0248
AAATCTCC	-0.271
CACGACTA	-0.0651
GGTATACC	0.214
CCGTACGG	0.374
GCTTACGA	0.421

Sequence	PBM E-score
CGCGTACG	0.4
CAGCTAGG	-0.352
ATCTCCTG	-0.0597
AGCGTACG	0.354
CCTAGTGA	-0.174
ATCAAATC	-0.078
CAGGACGG	-0.164
CATACGGG	0.367
ACTCGTAC	0.472
ATGCCAAC	0.0593
TGAATGCA	-0.0537
AATTCGTA	0.433
AACGAGTG	0.414
ATCCACCC	-0.179
ACCGTTTC	0.244
AGGTCTCA	-0.221
ATTAACGG	0.185
TCCAGCCA	-0.231
GCGAGGTA	0.244
CACATACA	-0.107
AGGGGTCC	-0.168
CCGAGGCC	0.102
AGTACGAG	0.428
CCTTAGGC	-0.0987
CATCGTCG	0.106

Sequence	PBM E-score
CGTACATA	0.415
CCAAACGC	0.292
CCTCGTTC	0.46
GACGTAGC	0.0263
AGCTGAGA	-0.232
CATACGCG	0.313
ATCCGTAC	0.366
GACCAATC	-0.117
CATACGGA	0.365
CTCCTATA	-0.0688
AGTACAAA	-0.013
TAACGGGA	0.0733
CGTTTAAG	0.468
GATCCAGA	0.0551
ACGAGTCG	0.384
CTCCACCC	-0.189
GACGAAAC	0.251
TTAACGAA	0.448
CGCGTACC	0.302
AGTTCGTA	0.439
GTGTACTA	0.127
AACGTACC	0.256
GACGACGA	-0.00938
ACACGCTC	0.0594
TCGTATCA	0.463

Sequence	PBM E-score
ACACCGAG	-0.024
AAAGAATT	-0.0689
TGTTAGAA	-0.177
AACCGGCT	-0.239
CCATACGC	0.322
ACGAGGAT	0.355
CCACCGAA	-0.00574
CTGTACAC	0.152
AGTACGTA	0.27
ACCGAAAG	0.108
ACACAGCG	0.104
ATTCGATA	0.0034
CCATTTCA	-0.241
GACGTATA	0.424
TAAGTAAA	-0.00508
CCGTCGAA	0.0446
AGTATGAC	0.0571
CCTCGGAC	0.199
CCGAGTGA	0.102
AGAGCGTA	0.223
GGTATGCA	-0.00862
ATTTTCCG	0.139
GTGCGTTA	0.0729
CCGTTTCG	0.255
GGATCGGA	0.0439

Sequence	PBM E-score
ACCCAACA	-0.221
GATCACGA	-0.00109
ACATTCGA	0.0307
CAAGCCTA	-0.0953
GTACGGGA	0.389
AACGAGAC	0.437
GCAAACGC	0.25
CAACCAGC	-0.203
ACTTTACA	0.0242
AAAACGTA	0.123
GGTCGTGA	-0.0444
CCGAACGC	0.0534
ATACGACG	0.483
CGTTTACC	0.449
ACTGTAGG	-0.117
ATCAGAGA	-0.167
AGTTTACA	-0.0264
CGCCACCC	-0.0595
GACCCGAA	-0.0162
GCCGTACA	0.4
CAGTACAA	-0.0317
CCCGAGCC	-0.0326
CGCCCAAG	-0.0616
TATCGTCA	0.0773
CATCAGTC	-0.123

Sequence	PBM E-score
GCATCGTA	0.429
CCGCATAC	0.197
CTTAAAAG	-0.0494
ACGAAGGA	0.379
TTGCCCAA	-0.0249
GAATACTA	0.104
CGATATGC	0.149
ACGATTCA	0.328
GTTCTCTA	0.102
AACCGTAA	0.233
AAACGCTG	0.244
ACGACGAA	0.375
CCTTTACA	-0.0853
ACACCAGC	-0.111
ACGAGGCA	0.408
AACCATAA	-0.0292
CTGGGGCA	-0.2
GCGTCGTA	0.468
CGTTCAGC	0.396
CGTTCAAG	0.407
ACCGATAT	0.0732
TTCAGCAA	-0.0506
CAGTAGTC	0.0468
CGTACAAC	0.439
CACGTAAG	0.105

Sequence	PBM E-score
TAAGAAGA	0.11
ATATAAAC	0.187
ATGTACGC	0.187
CCACCGTA	0.399
CCTACACA	-0.118
GGACGATA	-0.181
GTGAATAA	-0.0516
AAGCTAGA	-0.166
AAAGCGAG	0.217
CACCTAGG	-0.103
ATCGTACA	0.468
CTATATAC	0.358
AGTACCAC	-0.0837
AACGTTGA	0.0964
GAACGACC	0.429
GACGTTTA	0.366
AGGTCGTC	0.0416
CGTTTGAA	0.35
TCGTAGAA	0.39
